Records with an inconclusive call do not appear. The source made the active and inactive calls. The call rests on the fitted dose curve; in most records, active means well fitted cell-killing curve with a large enough effect in the repeat runs; inconclusive means weak or mixed curves; inactive means no such curve, though single readings can be large or run the other way.
On the % scale 0 is the no-effect control and ±100 the full control effect.

The nature of the assay: qHTS assay to identify small molecule antagonists of the peroxisome proliferator-activated receptor delta (PPARd) signaling pathway - cell viability counter screen (AID 743213). Further: nearly all actives have a fitted effect of over 50% in size. The following applies: PPARd-bla HEK293H viability, CellTiter-Glo luminescence, 17 h; series mostly up to 62 µM; viability change, negative = cytotoxic: at the top concentration. An excerpt: U.S. Tox21 Program National Center for Advancing Translational Sciences [NCATS] NIH Chemical Genomics Center [NCGC] U.S. Environmental Protection Agency [EPA] National Institutes of Environmental Health Sciences [NIEHS] National Toxicology Program [NTP] U.S. Food and Drug Administration [FDA] Tox21 Assay Overview: The peroxisome proliferator-activated receptors (PPARs) are lipid-activated transcription factors of the nuclear receptor superfamily with three distinct subtypes namely PPAR alpha, PPAR delta (PPARd) and PPAR gamma. All these subtypes heterodimerizes with Retinoid X receptor (RXR) and have different physiological functions. […] To identify the compounds that inhibit PPAR-delta signaling, GeneBLAzer PPAR delta UAS-bla HEK293H cell line (Invitrogen, Carlsbad, CA, USA) containing a beta-lactamase reporter gene under the control of an Upstream Activator Sequence (UAS) was used to screen the Tox21 compound library. The cytotoxicity of the Tox21 compound library against the PPARd-bla cell line was tested in parallel by measuring the cell viability using CellTiter-Glo assay (Promega, Madison, WI) in the same wells.
Tox21 Assay Protocol Summary: PPARd-bla cells were dispensed at 3000 cells/5uL/well in 1536-well black wall/clear bottom plates using a Multidrop Combi (Thermo Fisher Scientific, Waltham, MA) dispenser. After the assay plates were incubated at 37 C and 5% CO2 for 5 h, 23 nL of compounds dissolved in DMSO, positive controls or DMSO only was transferred to the assay plate by a Pintool station (Kalypsys, San Diego, CA), followed by addition of 1ul L165041 (300 nM, final concentration in the wells). The assay plates were incubated at 37 C for 17 h, and then 1 uL of LiveBLAzerTM B/G FRET substrate was added using a Bioraptr Flying Reagent Dispenser (FRD) workstation (Beckman Coulter, Indianapolis, IN, USA). The assay plates were incubated at room temperature for 2 h and fluorescence intensity was measured by an Envision plate reader (PerkinElmer, Shelton, CT). For cell viability readout that measures cytotoxicity, 3 ul/well of CellTiter-Glo reagent was added into the assay plates using a Bioraptr FRD. After 30 min incubation at room temperature, the luminescence intensity in the plates was measured using a ViewLux plate reader (PerkinElmer).
A general note: Quantitative high-throughput screening tests each substance at several concentrations.
For the molecule `CCCCCCCCCCCCCCBr`, the “viability change, negative = cytotoxic” value was 1.9% [at 80.4 µM] (inactive).
As for `N#CC1(N)CCCCC1`, the “viability change, negative = cytotoxic” value was -12.7% [at 80.4 µM] (inactive).
The same measure for `Clc1ccc2c(c1)Nc1ccccc1S2`: 21.5% (inactive); for `Cc1ccc(OC(=O)CC(C)C)cc1`: 0.248% (inactive); for `CCCC(C)C(O)CC` (stereo not given): 8.95% (inactive).
In the case of `CC[N+](C)(CC)CC`, the “viability change, negative = cytotoxic” value is 4.41% (inactive).
With `O=S(=O)(O)c1ccc(Cl)cc1`, the “viability change, negative = cytotoxic” value was 17.7% (inactive).
The same measure for `O=C(O)Cc1ccccc1Oc1ccc(Cl)cc1Cl`: 13.4% (inactive); for `CCCCC(CC)COC(=O)CC#N` (stereo not given): -0.394% (inactive); for `O=C(OOC(=O)c1ccccc1)c1ccccc1`: 1.72% (inactive).
`CCOC(=O)[C@H](CCc1ccccc1)N[C@H]1CS[C@H](c2cccs2)CN(CC(=O)O)C1=O`: the “viability change, negative = cytotoxic” value was 16.4% (inactive).
As for `CN(C)CCC[C@@]1(c2ccc(F)cc2)OCc2cc(C#N)ccc21`, the figure is -19% (inactive).
The same measure for `CC(C)C[P+](C)(CC(C)C)CC(C)C`: -10.9% [at 80.4 µM] (inactive); for `C=CC(=O)CC`: -29.1% [at 80.4 µM] (inactive).
As to `CNCCc1ccccn1`, the “viability change, negative = cytotoxic” value was 4.92% (inactive).
In the case of `O=C(O)CCCCCCCCCC(=O)O`, the “viability change, negative = cytotoxic” value was -35% (inactive).
On to `C=CCON/C(CCC)=C1\C(=O)CC(C)(C)C(C(=O)OC)=C1O`, for which the “viability change, negative = cytotoxic” value was 22.7% (inactive).
Regarding `CCCC(=O)C(CC)Sc1ccoc1C` (stereo not given), the “viability change, negative = cytotoxic” value is 0.113% (inactive).
With `C[C@@H](CN1CC(=O)NC(=O)C1)N1CC(=O)NC(=O)C1`, the “viability change, negative = cytotoxic” value is -5.77% (inactive).
For the molecule `CC(C)c1cc(C(C)C)cc(C(C)C)c1`, the “viability change, negative = cytotoxic” value is -1.13% (inactive).
As for `N#Cc1cc(NC(=O)C(=O)O)c(Cl)c(NC(=O)C(=O)O)c1`, the figure is 5.84% (inactive).
Take `Cc1ccc(O)c([N+](=O)[O-])c1`: the “viability change, negative = cytotoxic” value is 19.1% [at 80.4 µM] (inactive).
Turning to `COC(=O)/C=C(\C)CCC=C(C)C`, the “viability change, negative = cytotoxic” value is 2.52% (inactive).
Consider `COCCCOc1cc(C[C@@H](C[C@H](N)[C@@H](O)C[C@H](C(=O)NCC(C)(C)C(N)=O)C(C)C)C(C)C)ccc1OC`, for which the “viability change, negative = cytotoxic” value was 4.77% (inactive).
As for `CCNC(=O)C(C)OC(=O)Nc1ccccc1` (stereo not given), the figure is 0.68% (inactive); as for `CCCc1ncc(C(=O)O)s1`, 3.24% (inactive).
The same measure for `CCCC(=O)OC`: 14.7% (inactive); for `CC(CC(=O)Cl)CC(C)(C)C` (stereo not given): 0.133% [at 80.4 µM] (inactive).
Consider `Cc1cc(O)c(Cl)cc1C`, for which the “viability change, negative = cytotoxic” value is 8.64% (inactive).
On to `Cc1cc(=O)oc2cc(O[C@@H]3SC[C@@H](O)[C@H](O)[C@H]3O)ccc12`, for which the “viability change, negative = cytotoxic” value was 25.2% (inactive).
For the molecule `CCCCNCC`, the “viability change, negative = cytotoxic” value is -0.754% (inactive).
The same measure for `CCO/C=C1\N=C(c2ccccc2)OC1=O`: 3.82% (inactive).
As for `C=CCN(CC=C)CC=C`, the figure is 12.7% (inactive).
In the case of `CC/C=C\CCOC(=O)c1ccccc1`, the “viability change, negative = cytotoxic” value was 12.5% (inactive).
With `CCc1ccc(CC)cc1`, the “viability change, negative = cytotoxic” value was 15.6% [at 80.4 µM] (inactive).
Regarding `BrCCOc1ccccc1`, the “viability change, negative = cytotoxic” value is 6.81% [at 80.4 µM] (inactive).
The same measure for `NS(=O)(=O)c1cc2c(cc1C(F)(F)F)NCNS2(=O)=O`: 4.51% (inactive); for `CCCCCCCCOCCC#N`: -2.38% (inactive); for `CCCc1ccc(O)c(OC)c1`: -7.7% (inactive).
As to `CC(=O)O[C@@H]1CC2C3CCc4cc(OC(=O)c5ccccc5)ccc4C3CCC2(C)[C@H]1OC(C)=O` (stereo not given in full), the “viability change, negative = cytotoxic” value is 14.8% (inactive).

Source of the values: PubChem BioAssay (Tox21).
